Measured values as given in the supplement of paper PMC6897291.

Test system: U-2932
Test: growth inhibition by drug alone (1 - RLU/untreated control) (fraction); higher = stronger inhibition
Settings: 177Lu-lilotomab satetraxetan 0 ug/ml
Protocol: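 U-2932 ABC-DLBCL cells were pretreated or not for 18 h with 1 ug/ml 177Lu-lilotomab satetraxetan (600 MBq/mg), washed and seeded (3000 cells/well) on 384-well plates pre-printed with the Selleck Cambridge Cancer Compound library. Viability was read by RealTime-Glo luminescence on days 3-6 after seeding. Effect = 1 - RLU/mean RLU of the 48 untreated no-drug control wells per plate; Bliss score = (M-E)/(1-Fa), with E the expected Bliss-additive effect.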

Row | SMILES | growth inhibition by drug alone (10 nM, time (day): 3) | growth inhibition by drug alone (10 nM, time (day): 4) | growth inhibition by drug alone (10 nM, time (day): 5) | growth inhibition by drug alone (10 nM, time (day): 6) | growth inhibition by drug alone (1000 nM, time (day): 3) | growth inhibition by drug alone (1000 nM, time (day): 4) | growth inhibition by drug alone (1000 nM, time (day): 5) | growth inhibition by drug alone (1000 nM, time (day): 6)
1 | C[C@]12CCC(=O)C(O)=C1CC[C@@H]1[C@@H]2CC[C@]2(C)C(=O)CC[C@@H]12 [Formestane] | -0.0202 | -0.0416 | -0.00849 | 0.0511 | -0.0617 | -0.0526 | -0.0433 | 0.0231
2 | CCC1(c2ccc(N)cc2)CCC(=O)NC1=O (stereo not given) [Aminoglutethimide (Cytadren)] | 0.0306 | -0.0299 | -0.152 | -0.107 | -0.0187 | -0.0577 | -0.161 | -0.122
3 | CC1=C2C[C@H]3[C@@H](CC=C4C[C@@H](O)CC[C@@]43C)[C@@H]2CC[C@]12O[C@@H]1C[C@H](C)CN[C@H]1[C@H]2C [Cyclopamine] | 0.097 | 0.0521 | -0.0277 | -0.0904 | 0.00899 | 0.035 | -0.037 | -0.267
4 | CC(C)[C@]12O[C@H]1[C@@H]1O[C@]13[C@]1(O[C@H]1C[C@H]1C4=C(CC[C@@]13C)C(=O)OC4)[C@@H]2O [Triptolide] | 0.345 | 0.52 | 0.63 | 0.677 | 0.959 | 0.971 | 0.978 | 0.982
5 | Cc1cc2c(C(C)C)c(O)c(O)c(C=O)c2c(O)c1-c1c(C)cc2c(C(C)C)c(O)c(O)c(C=O)c2c1O [Gossypol] | -0.0803 | -0.0436 | -0.0537 | -0.0327 | -0.00328 | 0.00751 | 0.00351 | 0.0148
